From PubChem BioAssay AID720518 (National Center for Advancing Translational Sciences (NCATS), 2013)
Inconclusive results are not listed. Entries that show only a call come without a potency. Active and inactive are the calls of the source. The call rests on the fitted dose curve.

Test: qHTS for Inhibitors of Cell Surface uPA Generation: Wild-type Protective Antigen (WT-PrAg) Counterscreen for Cherry-picked Compounds
Conditions: cells, WT protective antigen toxicity counterscreen; series mostly up to 115 µM

Row | SMILES | Potency
1 | COc1ccccc1C(=O)NCCC(=O)NCC(c1ccc(F)cc1)N1CCOCC1 (stereo not given) | inactive
2 | CCc1nc(SCC(N)=O)c2c(=O)n(C)c(=O)n(C)c2n1 | inactive
3 | Cc1ccc(NC2CCCN(C(=O)Cc3nonc3C)C2)cc1C (stereo not given) | inactive
4 | COCC(=O)N1CCC(n2nccc2NC(=O)c2ccccc2OC)CC1 | inactive
5 | COc1ccc(N2CCN(C3CCN(S(=O)(=O)c4ccc(F)cc4)CC3)CC2)cc1 | inactive
6 | C/C(=N\NC(=O)c1ccccc1)c1c(C)[nH]n(-c2ccccc2)c1=O | inactive
7 | CCN(CC)S(=O)(=O)c1ccc(C(=O)Nc2cccc(C)c2)cc1 | inactive
8 | COc1cc2oc(=O)ccc2cc1[C@H](O)[C@@H](O)C(C)(C)O | inactive
9 | O=C(NC(=S)Nc1c(F)cc(F)cc1Br)c1ccc2c(c1)OCCO2 | inactive
10 | CC(OC(=O)c1cccc(-n2cnnn2)c1)C(=O)Nc1ccc(F)c(F)c1F (stereo not given) | inactive
11 | O=[N+]([O-])c1ccccc1C=NNC(=S)NN=Cc1ccccc1[N+](=O)[O-] | inactive
12 | CCOC(=O)C1=C(CN2CCN(C(=O)c3ccco3)CC2)NC(=O)NC1c1ccccc1 (stereo not given) | inactive
13 | Cc1nnc2ccc(-c3ccc(NS(=O)(=O)c4ccc(Cl)s4)cc3)nn12 | inactive
14 | CCS(=O)(=O)N1CCC(C(=O)NCc2ccc(OC)cc2OC)CC1 | inactive
15 | COCCOC(=O)C1=C(C)NC(=O)NC1c1cccc2ccccc12 (stereo not given) | inactive
16 | Cc1ccc(S(=O)(=O)N2CCC(C(=O)OC(C)C(=O)NC3CCCCC3C)CC2)cc1 (stereo not given) | inactive
17 | O=C(Cc1ccccc1)Nc1ccc(NC(=O)c2ccccc2)c(Cl)c1 | inactive
18 | Cc1cc(COc2ccccc2)oc1C(=O)O | inactive
19 | COC(=O)C1=CN(Cc2ccc(F)cc2)C=C(C(=O)OC)C1c1ccc(O)c(OC)c1 | inactive
20 | O=C(NCc1ccc(F)cc1)c1cc(S(=O)(=O)N2CCCCC2)ccc1N1CCOCC1 | inactive

Row | SMILES | Potency
21 | COC(=O)/C(C#N)=C\c1c(OC)[nH]c2ccccc12 | inactive
22 | COc1ccc(C(=O)N2CCN(c3ccc(C(C)=O)cc3)CC2)cc1S(=O)(=O)N1CCCC1 | inactive
23 | O=C(Nc1ccc(S(=O)(=O)N2CCOCC2)cc1)c1cc(-c2ccccc2O)n[nH]1 | inactive
24 | CCC(C)C(NC(=O)c1ccccc1)C(=O)Nc1ccc(S(=O)(=O)Nc2cc(C)nc(C)n2)cc1 (stereo not given) | inactive
25 | Cc1ccc(CN2CCN(Cc3cc4ccccc4o3)CC2CCO)cc1 (stereo not given) | inactive
26 | O=C(NCC1CCCO1)c1c(O)c2cccc3c2n(c1=O)CCC3 (stereo not given) | inactive
27 | CC(C)(C)OC(=O)NCCCCCNC(=O)c1[nH]cnc1C(=O)Nc1ccc(Cl)cc1 | inactive
28 | Fc1cccc(Cl)c1CSc1ccc(-c2cccnc2)nn1 | inactive
29 | CC(C)(C)OC(=O)C[C@@H]1C/C=C\C[C@@H](CC(=O)N(CCO)Cc2ccccc2)C(=O)N[C@H](Cc2c[nH]c3ccccc23)COC1=O | inactive
30 | Clc1ccc(C2=NN=C3COc4ccccc4N3C2)cc1 | inactive
31 | Cc1cc(SCc2ccc(Cl)cc2)nc(=O)[nH]1 | inactive
32 | C/C(=N\NC(=O)c1cccc([N+](=O)[O-])c1)c1cccnc1 | inactive
33 | CCOC(=O)N1CCN(c2c(NCCCN3CCCCCC3)c(=O)c2=O)CC1 | inactive
34 | CC(=O)[C@@]1(O)[C@H](C)CC2C3CC=C4CC(OP(=O)(O)O)CC[C@]4(C)C3CC[C@@]21C (stereo not given in full) | inactive
35 | CCCCNc1nnc(SCC(=O)c2c(N)n(CCC)c(=O)[nH]c2=O)s1 | inactive
36 | Nc1cc(=O)[nH]c(SCC(=O)Nc2cccc([N+](=O)[O-])c2)n1 | inactive
37 | O=C(NNC(=O)c1cccnc1)c1ccncc1 | inactive
38 | CCOC(=O)CC(=O)CSc1nc2c(C)c(C)ccc2cc1C | inactive
39 | Cc1cccc(C(=O)NC2CCN(CC(=O)N3CCOCC3)CC2)c1 | inactive
40 | CCCc1nc2c(=O)n(C)c(=O)[nH]c2n1CCC | inactive
